Experimental data reported in PubChem BioAssay AID624116 (National Center for Advancing Translational Sciences (NCATS), 2012).
Results filed as inconclusive are left out. The source made the active and inactive calls. Calls come from the whole dose curve; as a rule, active = well fitted activation curve with a large enough effect; inconclusive = small, poorly fitted or top-dose-only effect; inactive = no such curve, though single readings can be large or run the other way.

Assay: qHTS Assay for Rab9 Promoter Activators: Hit Validation Using Renilla Luciferase Read-Out for Rab9
Text: Niemann Pick Type C (NPC) is a rare neurodegenerative lipidosis that is characterized by lipid storage in the endosomal/lysosomal system. Treatment modalities for this devastating disease are currently non-existent due to the severe obstacles associated with accessing the central nervous system with proteins or genes. The majority of mutations causing NPC disease are missense mutations that are distributed throughout the length of the NPC1 protein, with the most prevalent being the I1061T allele. Although NPC1 mutant proteins may be functional, they are typically trapped in the ER due to misfolding. […] We have developed and optimized a cell based renilla luciferase reporter assay in 1536 well format for the identification of up-regulators of the mutant Rab9 promoter. This assay presents data on the validation of hits from the primary screen, which used a firefly luciferase read-out. NIH Chemical Genomics Center [NCGC] NIH Molecular Libraries Probe Production centers Network [MLPCN] MLPCN Grant: MH089375 Assay Submitter (PI): Yiannis A. Ioannou
Huh7 cells stably expressing NPC promoter-luciferase will be seeded at 1,500 cells/well in 5 uL in 1,536-well white opaque plates with 23 nL/well of compound in DMSO solution. The assay plates will be incubated at 37 deg C for 24 hours, after which 3 uL/well BriteLite plus luciferase detection reagent mixture (Perkin Elmer) will be added. Luminescence signal will be measured in a ViewLux plate reader (Perkin Elmer) after a 10 minute incubation at the room temperature.

Row | SMILES | outcome
1 | COc1ccc(C(CC(=O)N2CCC3(CC2)OCCO3)NS(=O)(=O)c2ccc(F)cc2)cc1 (stereo unspecified) | inactive
2 | Cc1cccn2c(NCC3CCCO3)c(C(C)C)nc12 (stereo unspecified) | inactive
3 | COc1cccc(CCNCc2ccc(SC)cc2)c1 | inactive
4 | CCC(=NCc1cccnc1)c1c(O)n(-c2ccccc2)c(=O)[nH]c1=O | inactive
5 | CN1CCc2cc3c(c4c2C1Cc1ccccc1-4)OCO3 (stereo unspecified) | inactive
6 | O=C1c2ccccc2C(=O)N1Cc1nc2ccccc2c(=O)n1-c1cccnc1 | inactive
